The first test deals with GHDC. Nature of the test: pooled miR-30 sensor sort-seq; sequence = guide strand. The conditions noted are these: shRNA.
TAGCTCTTCACCATCAGTCTCC displayed a sensor-assay potency score (higher = more potent) of 0.0115. Turning to AGAAGTTCGACAGCCGTCCCAG, the sensor-assay potency score (higher = more potent) was -0.973. Same read-out and setting: to TTATGTCTGTGCTCCTTCTGAG belongs -0.0646; to CTGCTCTCCACTGTCTTCCTGC, -1.58; to ATTGTAGGCACCAACCACTCGC, 0.0645. TTGTAGGCACCAACCACTCGCA: the sensor-assay potency score (higher = more potent) was -0.926. As for TGCTGCTCTCCACACAGCCATG, the sensor-assay potency score (higher = more potent) was -2.06. On the same count and under the same terms, to TTTTCCTCTGACAGATTCCTCA belongs -0.542; to TCAGAGAACAGGTCTTCACCAA, 0.187; to TTCCTCTGACAGATTCCTCAGC, -0.103.

As for TCCACTGTCTTCCTGCTGGGTC, the sensor-assay potency score (higher = more potent) was -1.07.

Turning to TCCAGCCTGCAGATGAACCTGA, the sensor-assay potency score (higher = more potent) was -0.985.

The next test addresses GHRL. Described as above. The conditions noted are these: shRNA.
Turning to TCTTCGACTCCTTTCTCTGCTG, the sensor-assay potency score (higher = more potent) is -0.622. On the same count and under the same terms, to TTTCTCTGCTGGACTCTCTGGT belongs 0.0983. TAGAGCTCGGGGCTGCAGCTTG: the sensor-assay potency score (higher = more potent) is -0.899. Regarding TGCTTGACCTCCATCTTCCGGG, the sensor-assay potency score (higher = more potent) was -0.583. Same read-out and setting: the figure for TTCTCTGCTGGACTCTCTGGTG is -0.904; for TCTCTGCTGGACTCTCTGGTGT it is -0.98.

On to TTCTGCTTGACCTCCATCTTCC, for which the sensor-assay potency score (higher = more potent) is -0.0657. On the same count and under the same terms, to TGAGCTTGTACAACAGTCGTGG belongs 0.776; to TACTGAACCCCTGACAGCTTGA, -0.592. Same read-out and setting: the figure for TTGATTCCAACATCAAAGGGGG is 0.299; for TTGACCTCCATCTTCCGGGCGG it is -0.454. On the same count and under the same terms, to TGTCCTGAAGAAACTTCCCCAG belongs -1.03.

The record behind these values is the OligoGym collection.
Note: reference of the scale not given here.
